Reference: PubChem BioAssay (NCATS)
Inconclusive results are not listed. Calls of active or inactive are those of the source. Unless noted, the call rests on the fitted dose curve; in most records, active means well fitted curve in the direction sought with a large enough effect; inconclusive means small, poorly fitted or top-dose-only effect, or another doubt; inactive means no such curve, though single readings can be large; an effect the other way counts as inactive or inconclusive.

Assays:
[1] = AP1 Signaling Pathway (AID 357; active means well fitted curve in either direction with a large enough effect, not every such curve was filed as active;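 further: ME-180 reporter cells stimulated with EGF at its EC50 level; on the % scale 0 is the no-effect control and ±100 the full control effect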); conditions: ME-180 AP-1-bla reporter, EGF-induced, beta-lactamase ratio, 5 h; at 17.2 µM (top of the series) unless noted
Method in brief: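 Read-out was the 460nm/530nm emission ratio (excitation 405nm) after CCF4 loading for 2.5 hours at room temperature. Cells carried an AP-1-driven beta-lactamase reporter, were stimulated with EC50 EGF plus compound for 5 hours, and AC50 values came from titrations.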

[2] = molecular target: Cytochrome P450 1A2 (Homo sapiens) (UniProt P05177); assay: p450-cyp1a2 (AID 410; calls by dose curve; further: potency means the concentration at half of the fitted maximal effect;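 on activity change, negative = inhibition: -100% = full effect of reference inhibitor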)
Method in brief: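 O-Demethylation of luciferin 6' methyl ether by human CYP1A2 is monitored as luciferase luminescence. Substrate sits at Km (100uM); enzyme is 20nM. Values are scaled to 57 uM furafylline as maximal inhibition.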

[3] = Stat Signaling Pathway (AID 446; active means well fitted curve in either direction with a large enough effect, not every such curve was filed as active;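 further: ME-180 cervical cancer cells given 40 pM IL-6 alongside compound; SIE-controlled beta-lactamase reporter measured as 460/530 nm FRET emission ratio; on the % scale 0 is the no-effect control and ±100 the full control effect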); conditions: ME-180 SIE beta-lactamase reporter, IL-6 stimulated, 5 h; at 17.2 µM (top of the series) unless noted
Method in brief: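 Normalization used AC90 stimulation (300 pM IL-6) and AC90 inhibition (125 nM pan-JAK inhibitor at 40 pM IL-6). The underlying signal is SIE-driven beta-lactamase in ME-180 cells after 5 h IL-6 exposure with compound.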

[4] = molecular target: Glucocorticoid receptor (Homo sapiens) (UniProt P04150); assay: GR-GFP Redistribution (AID 450;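 active means compounds whose dose series gives a full or clear partial fitted curve of increased nuclear translocation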; further: potency means the concentration at half of the fitted maximal effect)
[5] = molecular target: Glucocorticoid receptor (Homo sapiens) (UniProt P04150); assay: GR-EFC Redistribution (AID 451; calls by dose curve; further: potency means the concentration at half of the fitted maximal effect); conditions: CHO-K1 GR-EFC translocation, beta-gal luminescence, 2 h
Method in brief: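 CHO-K1 cells expressing nuclear EA and GR-ED fragments of b-gal; compounds titrated up to 46 uM final, 2 h at 37 C. GR nuclear translocation read as complemented b-gal luminescence after 1 h RT detection.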

[6] = molecular target: Mitogen-activated protein kinase 10 (Mus musculus) (UniProt Q61831); assay: JNK3 AlphaScreen Assay (AID 530; active means well fitted curve in either direction with a large enough effect, not every such curve was filed as active;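 further: kinase came from lysate of stimulated human HepG2 cells; signal reports phosphorylation of biotinylated GST-cJun 1-79 at Ser73 with 10 µM ATP; on the % scale 0 is the no-effect control and ±100 the full control effect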)
Method in brief: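 Activity was read by AlphaScreen after JNK3-containing HepG2 lysate (cytokine pre-activated) phosphorylated biotinylated GST-cJun with 10 uM ATP at room temperature. Phospho-Ser73 cJun antibody with Protein-A acceptor beads provided detection.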

[7] = molecular target: 3',5'-cyclic-AMP phosphodiesterase 4B (Homo sapiens) (UniProt Q07343); assay: qHTS Assay for Inhibitors of PDE-IV (AID 607; active means well fitted activation curve with a large enough effect in the main read-out, with a control signal flat, not every such curve was filed as active; further: % of control where 0% means no effect)
Method in brief: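 HEK293 ACTOne cells with CNG channel (1000/well), endogenous PDE4; membrane potential dye, compounds up to 22.9 uM final. Fluorescence Ex 535/Em 590; RO 20-1724 (100 uM final) as reference.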

[8] = qHTS Assay for Identification of Small Molecule Antagonists for NFkB Signaling Pathway (AID 895; active means well fitted inhibition curve with a large enough effect in the signal ratio, with a control signal flat, not every such curve was filed as active; the % refers to the signal ratio; further: potency means the concentration at half of the fitted maximal effect)
Method in brief: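 ME-180 NFkB-bla cells (beta-lactamase under NFkB response element), plated overnight, treated with compound then 10 pM TNF alpha (about EC50) for 5 hrs at 37 C. LiveBLAzer FRET read at 460/530 nm emission, 405 nm excitation.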

[9] = qHTS Assay for Identification of Small Molecule Agonists for Thrombopoietin (TPO) Signaling Pathway (AID 917); further: on the % scale 0 is the no-effect control and ±100 the full control effect
Method in brief: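 Human TPO receptor–transfected Ba/F3 cells (murine, IL-3-dependent) in IL-3-deficient medium; compounds plus TPO at EC50, 26 pM final; 24 hrs, 37 C; GpIIb-luciferase luminescence after 10 min RT detection.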

[10] = molecular target: Pyruvate kinase (Leishmania mexicana) (UniProt Q27686); assay: qHTS Validation Assay for Inhibitors of Leishmania Mexicana Pyruvate Kinase (AID 945);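 further: 0% = DMSO only neutral control wells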
Method in brief: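 Luminescent ATP detection (PKLight) after a 1 h room-temperature reaction of 0.2 nM LmPYK E451W mutant with 0.5 mM PEP and 0.1 mM ADP at pH 7.2. Activity is normalized to DMSO-only control wells.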

[11] = molecular target: Pyruvate kinase PKM (Homo sapiens) (UniProt P14618); assay: qHTS Assay for Activators of Human Muscle Pyruvate Kinase (AID 954; active means well fitted curve in the direction sought with a large enough effect, not every such curve was filed as active;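 further: 0% = uninhibited enzyme and -100% = no enzyme or full thiadiazolimine inhibition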)
Method in brief: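 Compound pinned into substrate mix (0.5 mM PEP, 0.1 mM ADP), then 0.1 nM PKM2 added; 1 h, RT. Stop/detection luciferase reagent added, luminescence read. Normalized to no-inhibition and no-enzyme or reference-inhibitor controls.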

[12] = molecular target: Alpha-galactosidase A (Homo sapiens) (UniProt P06280); assay: Counterscreen for Glucocerebrosidase Inhibitors: qHTS Assay for Human alpha-Galactosidase at pH 4.5 (AID 992); further: 0% is about no effect
Method in brief: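 Steps: enzyme (2 nM final), then compound across 0.7 nM to 77 uM, then 80 uM fluorogenic galactopyranoside substrate; incubate 20 min at room temperature; quench at pH 10; measure fluorescence at 365/440 nm.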

[13] = NFAT Signaling Pathway (AID 444; active means well fitted curve in either direction with a large enough effect, not every such curve was filed as active); conditions: Jurkat NFAT-bla M1, carbachol, beta-lactamase ratio, 5 h; at 17.2 µM (top of the series) unless noted
Method in brief: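 Jurkat cells with NFAT-driven β-lactamase reporter and co-expressed M1 receptor, stimulated with carbachol (final 1 uM, ~EC50), compound titration, 5 h at 37 °C. CCF4 loaded 1 h at RT; 460/530 nm ratio gave %activity and AC50.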

[14] = molecular target: Cytochrome P450 2C19 (Homo sapiens) (UniProt P33261); assay: qHTS Assay for Inhibitors and Substrates of Cytochrome P450 2C19 (AID 899); further: nearly all actives have a fitted effect of over 60% in size
Method in brief: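 5 nM human CYP2C19 with 10uM Luciferin-H EGE (at KM) in 50mM KPO4, compound preincubated 10 min at 37C, then NADPH regeneration for 60 min at 37C. Luciferin read by luminescence after detection reagent; normalized to 57uM ketoconazole as full inhibition.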

[15] = molecular target: alpha-glucosidase (Oryza sativa, rice) (UniProt Q653V4); assay: Counterscreen for Glucocerebrosidase Inhibitors: qHTS Assay for Rice alpha-Glucosidase at pH 5.0 (AID 997);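 further: 0% = full activity with enzyme and -100% = basal without enzyme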
Method in brief: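 Endpoint fluorogenic assay at pH 5.0: compounds (0.7 nM to 77 uM) titrated against 4 nM rice enzyme and 400 uM 4-MU-alpha-glucoside for 20 min at room temperature; NaOH/glycine stop, read ex 365/em 440 nm, Hill-fitted AC50.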

[16] = molecular target: Guanine nucleotide-binding protein G(i) subunit alpha-1 (Homo sapiens) (UniProt P63096); assay: qHTS Assay for Inhibitors of RGS12 GoLoco Motif Activity (Green Fluorophore) (AID 879);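 further: 0% = labeled peptide with Gαi1 and full inhibition = labeled peptide alone without protein; negative values mean loss of peptide binding seen as reduced polarization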
Method in brief: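 A drop in FITC polarization marked displacement of the FITC-tagged RGS12 GoLoco peptide (10 nM) from Gαi1 (50 nM). Compounds were incubated 10 min at room temperature in Tris pH 7.5 buffer containing 150 mM NaCl, 0.1 mM GDP and 0.05% NP40; unlabeled peptide titration served as control.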

[17] = molecular target: Cytochrome P450 3A4 (Homo sapiens) (UniProt P08684); assay: qHTS Assay for Inhibitors and Substrates of Cytochrome P450 3A4 (AID 884); further: on the % scale 0 is the no-effect control and ±100 the full control effect; nearly all actives have a fitted effect of over 50% in size
Method in brief: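 Luminescent readout of luciferin produced by CYP3A4 (20 nM) dealkylation of Luciferin-PPXE, 25 uM (its KM). NADPH-driven reaction ran 60 min at RT after 10 min compound preincubation; data scaled to 57 uM ketoconazole as 100% inhibition.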

Cytochrome P450 1A2 (Homo sapiens), sequence (P05177 whole entry, looked up): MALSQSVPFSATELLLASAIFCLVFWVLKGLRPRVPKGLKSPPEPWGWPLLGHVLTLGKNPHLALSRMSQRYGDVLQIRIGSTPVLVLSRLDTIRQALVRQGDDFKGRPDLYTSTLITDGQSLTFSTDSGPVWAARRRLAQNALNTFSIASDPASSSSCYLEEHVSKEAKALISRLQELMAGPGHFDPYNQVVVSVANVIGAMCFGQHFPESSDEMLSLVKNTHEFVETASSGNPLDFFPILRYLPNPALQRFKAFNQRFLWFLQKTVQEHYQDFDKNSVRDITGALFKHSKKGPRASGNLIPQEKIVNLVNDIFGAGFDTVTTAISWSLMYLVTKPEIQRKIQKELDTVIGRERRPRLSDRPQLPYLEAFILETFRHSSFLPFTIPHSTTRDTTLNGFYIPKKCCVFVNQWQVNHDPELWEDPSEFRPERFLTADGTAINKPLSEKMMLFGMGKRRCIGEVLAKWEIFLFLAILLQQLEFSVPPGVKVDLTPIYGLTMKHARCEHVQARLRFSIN
Pyruvate kinase PKM (Homo sapiens), sequence (P14618 whole entry, looked up): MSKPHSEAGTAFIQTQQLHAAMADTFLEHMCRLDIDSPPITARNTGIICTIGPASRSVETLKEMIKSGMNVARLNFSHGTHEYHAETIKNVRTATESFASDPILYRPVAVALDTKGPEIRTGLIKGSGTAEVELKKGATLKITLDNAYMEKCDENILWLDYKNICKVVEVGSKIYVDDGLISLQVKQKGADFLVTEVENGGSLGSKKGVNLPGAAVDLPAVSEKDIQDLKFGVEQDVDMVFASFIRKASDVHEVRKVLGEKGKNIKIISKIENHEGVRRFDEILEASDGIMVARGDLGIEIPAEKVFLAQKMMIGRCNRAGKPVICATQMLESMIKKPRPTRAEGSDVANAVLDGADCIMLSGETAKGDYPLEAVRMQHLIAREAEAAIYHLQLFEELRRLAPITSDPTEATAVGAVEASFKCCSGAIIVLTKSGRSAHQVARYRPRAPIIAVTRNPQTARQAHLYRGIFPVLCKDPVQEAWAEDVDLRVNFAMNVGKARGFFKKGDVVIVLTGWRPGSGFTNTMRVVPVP
Glucocorticoid receptor (Homo sapiens), sequence (P04150 whole entry, looked up, the tested form may be a part): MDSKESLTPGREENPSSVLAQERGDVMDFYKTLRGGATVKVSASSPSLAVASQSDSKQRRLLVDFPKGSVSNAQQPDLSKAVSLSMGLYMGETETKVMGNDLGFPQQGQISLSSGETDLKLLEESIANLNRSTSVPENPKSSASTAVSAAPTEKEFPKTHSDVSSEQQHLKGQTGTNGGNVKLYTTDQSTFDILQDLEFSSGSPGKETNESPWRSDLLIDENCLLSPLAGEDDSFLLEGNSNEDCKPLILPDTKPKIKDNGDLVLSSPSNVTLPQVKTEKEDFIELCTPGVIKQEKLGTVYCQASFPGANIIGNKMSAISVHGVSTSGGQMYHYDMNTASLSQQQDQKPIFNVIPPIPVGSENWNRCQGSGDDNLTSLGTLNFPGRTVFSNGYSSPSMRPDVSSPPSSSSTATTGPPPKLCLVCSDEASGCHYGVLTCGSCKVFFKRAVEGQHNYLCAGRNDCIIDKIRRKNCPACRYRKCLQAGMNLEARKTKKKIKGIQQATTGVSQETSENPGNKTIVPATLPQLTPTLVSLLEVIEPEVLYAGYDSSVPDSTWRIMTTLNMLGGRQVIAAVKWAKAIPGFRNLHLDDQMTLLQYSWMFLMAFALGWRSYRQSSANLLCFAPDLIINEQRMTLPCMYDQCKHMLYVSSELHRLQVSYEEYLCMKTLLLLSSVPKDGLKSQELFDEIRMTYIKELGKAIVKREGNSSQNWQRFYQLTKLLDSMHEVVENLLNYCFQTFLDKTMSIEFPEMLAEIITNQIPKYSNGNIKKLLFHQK
3',5'-cyclic-AMP phosphodiesterase 4B (Homo sapiens), sequence (Q07343 whole entry, looked up): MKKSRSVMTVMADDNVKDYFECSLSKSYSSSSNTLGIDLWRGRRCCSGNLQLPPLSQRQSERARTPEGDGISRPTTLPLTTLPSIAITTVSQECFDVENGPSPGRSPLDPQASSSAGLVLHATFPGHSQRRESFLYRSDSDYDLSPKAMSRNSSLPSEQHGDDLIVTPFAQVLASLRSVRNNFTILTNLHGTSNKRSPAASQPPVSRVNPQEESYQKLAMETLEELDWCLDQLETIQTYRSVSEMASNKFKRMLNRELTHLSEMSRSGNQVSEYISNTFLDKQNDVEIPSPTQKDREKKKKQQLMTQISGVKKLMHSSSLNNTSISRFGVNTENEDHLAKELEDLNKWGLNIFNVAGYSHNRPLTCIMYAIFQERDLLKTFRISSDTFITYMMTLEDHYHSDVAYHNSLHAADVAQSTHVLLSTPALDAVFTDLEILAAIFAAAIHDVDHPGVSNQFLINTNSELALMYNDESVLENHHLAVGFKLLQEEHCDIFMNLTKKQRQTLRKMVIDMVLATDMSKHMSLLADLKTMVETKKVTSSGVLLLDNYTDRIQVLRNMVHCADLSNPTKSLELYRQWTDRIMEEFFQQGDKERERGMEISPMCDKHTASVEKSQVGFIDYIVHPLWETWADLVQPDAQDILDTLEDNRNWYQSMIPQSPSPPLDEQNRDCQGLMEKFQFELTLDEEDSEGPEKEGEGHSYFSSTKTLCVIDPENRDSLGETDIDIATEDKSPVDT
Alpha-galactosidase A (Homo sapiens), sequence (P06280 whole entry, looked up): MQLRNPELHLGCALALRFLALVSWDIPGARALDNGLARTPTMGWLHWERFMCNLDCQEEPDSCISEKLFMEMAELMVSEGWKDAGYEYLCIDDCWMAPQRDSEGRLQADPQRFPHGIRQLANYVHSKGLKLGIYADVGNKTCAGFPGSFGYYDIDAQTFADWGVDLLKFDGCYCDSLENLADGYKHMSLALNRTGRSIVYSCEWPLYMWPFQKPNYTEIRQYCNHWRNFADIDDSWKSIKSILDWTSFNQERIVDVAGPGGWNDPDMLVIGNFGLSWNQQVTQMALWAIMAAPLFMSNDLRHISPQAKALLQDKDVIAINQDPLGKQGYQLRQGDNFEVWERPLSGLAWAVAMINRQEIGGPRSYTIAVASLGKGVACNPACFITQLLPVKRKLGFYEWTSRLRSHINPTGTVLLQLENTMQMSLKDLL
Pyruvate kinase (Leishmania mexicana), sequence (Q27686 2-499 E452W): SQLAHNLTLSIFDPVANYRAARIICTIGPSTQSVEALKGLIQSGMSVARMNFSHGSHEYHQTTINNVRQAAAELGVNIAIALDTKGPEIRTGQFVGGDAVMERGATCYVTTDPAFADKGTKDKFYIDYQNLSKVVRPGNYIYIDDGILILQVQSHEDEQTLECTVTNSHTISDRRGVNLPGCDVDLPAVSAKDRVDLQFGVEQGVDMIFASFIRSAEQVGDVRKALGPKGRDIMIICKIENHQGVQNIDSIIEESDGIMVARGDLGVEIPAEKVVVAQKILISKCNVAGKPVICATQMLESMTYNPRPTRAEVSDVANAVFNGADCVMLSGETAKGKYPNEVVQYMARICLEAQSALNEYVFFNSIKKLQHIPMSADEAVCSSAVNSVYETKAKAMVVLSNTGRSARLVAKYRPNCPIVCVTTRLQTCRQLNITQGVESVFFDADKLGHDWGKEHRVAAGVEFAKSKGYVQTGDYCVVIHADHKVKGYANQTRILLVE
Cytochrome P450 3A4 (Homo sapiens), sequence (P08684 whole entry, looked up): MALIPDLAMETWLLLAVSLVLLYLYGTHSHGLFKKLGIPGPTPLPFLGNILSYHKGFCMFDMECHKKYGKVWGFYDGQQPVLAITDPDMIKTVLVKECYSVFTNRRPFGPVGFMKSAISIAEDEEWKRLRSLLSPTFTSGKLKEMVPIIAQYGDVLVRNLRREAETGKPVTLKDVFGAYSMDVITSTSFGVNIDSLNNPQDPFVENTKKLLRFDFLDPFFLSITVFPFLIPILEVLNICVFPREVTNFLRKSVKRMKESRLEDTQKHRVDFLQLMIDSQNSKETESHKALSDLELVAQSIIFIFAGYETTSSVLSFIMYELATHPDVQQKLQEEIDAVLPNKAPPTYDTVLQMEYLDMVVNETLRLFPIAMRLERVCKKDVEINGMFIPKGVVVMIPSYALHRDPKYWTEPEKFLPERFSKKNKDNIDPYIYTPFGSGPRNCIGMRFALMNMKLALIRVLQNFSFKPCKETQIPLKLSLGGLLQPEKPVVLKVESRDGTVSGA
Guanine nucleotide-binding protein G(i) subunit alpha-1 (Homo sapiens), sequence (P63096 whole entry, looked up): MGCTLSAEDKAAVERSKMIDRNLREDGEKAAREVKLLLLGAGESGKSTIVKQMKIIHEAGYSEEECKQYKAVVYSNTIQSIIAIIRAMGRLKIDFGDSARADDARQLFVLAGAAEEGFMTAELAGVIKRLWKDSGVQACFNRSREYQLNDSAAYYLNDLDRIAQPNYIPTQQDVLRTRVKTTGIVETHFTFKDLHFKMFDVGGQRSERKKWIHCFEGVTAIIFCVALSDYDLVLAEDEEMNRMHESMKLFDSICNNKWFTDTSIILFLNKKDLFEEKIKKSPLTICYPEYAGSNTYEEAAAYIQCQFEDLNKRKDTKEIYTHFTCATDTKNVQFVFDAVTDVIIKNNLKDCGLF
Cytochrome P450 2C19 (Homo sapiens), sequence (P33261 whole entry, looked up): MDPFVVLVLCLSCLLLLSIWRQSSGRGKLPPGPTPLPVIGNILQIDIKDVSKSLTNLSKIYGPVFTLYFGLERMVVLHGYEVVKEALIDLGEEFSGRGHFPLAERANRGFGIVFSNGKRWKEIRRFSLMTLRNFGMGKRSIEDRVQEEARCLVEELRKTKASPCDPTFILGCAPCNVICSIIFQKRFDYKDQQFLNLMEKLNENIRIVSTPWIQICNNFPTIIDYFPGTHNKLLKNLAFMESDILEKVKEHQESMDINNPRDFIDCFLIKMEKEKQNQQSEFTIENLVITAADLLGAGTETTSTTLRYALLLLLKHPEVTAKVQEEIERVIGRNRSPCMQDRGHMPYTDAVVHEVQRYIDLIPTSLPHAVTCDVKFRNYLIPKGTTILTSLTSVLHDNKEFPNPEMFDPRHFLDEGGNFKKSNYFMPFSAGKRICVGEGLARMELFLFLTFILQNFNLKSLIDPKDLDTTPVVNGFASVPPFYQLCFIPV

C[C@@]12CCC(=O)C=C1CC[C@@H]1[C@@H]2[C@H](O)C[C@]2(C)[C@@H]1CC[C@]2(O)C(=O)COC(=O)CCC(=O)O
active: Potency [4] 0.112 µM | Potency [5] 1.12 µM | Potency [8] 0.224 µM
inactive: activity change, negative = inhibition [1] -0.329% [at 38 µM] | Potency [2] | activity, negative = inhibition [3] -14.6% [at 38 µM] | Potency [6] | Potency [7] | Potency [9] | Potency [10] | outcome [11] | outcome [12]

CCC1(C)Cc2c(sc(NC(=O)CCC(=O)O)c2C#N)CO1 (configuration not stated)
inactive: activity change, negative = inhibition [1] 4.06% | activity change, negative = inhibition [13] 0.708% | activity, negative = inhibition [3] 9.62% | Potency [4] > 20.6 µM

COc1cc2nc(N3CCN(C(=O)[C@H]4COc5ccccc5O4)CC3)nc(N)c2cc1OC
inactive: activity change, negative = inhibition [1] -28.6% [at 38 µM] | Potency [2] | activity, negative = inhibition [3] -8.72% [at 38 µM] | Potency [6] | Potency [7] | outcome [14] | Potency [9] | Potency [10] | outcome [11] | outcome [12] | outcome [15]

Clc1ccc(C(c2ccc(Cl)cc2)n2cc[n+](C[C@@H](OCc3ccc(Cl)cc3Cl)c3ccc(Cl)cc3Cl)c2)cc1
active: Potency [2] 31.6 µM
inactive: activity change, negative = inhibition [1] -7.48% [at 38 µM] | Potency [4] > 46 µM | Potency [5] > 46 µM | Potency [6] | Potency [7] | Potency [10] | outcome [11] | outcome [12]

COc1cc2nc(N3CC=[N+](C(=O)c4ccco4)CC3)nc(N)c2cc1OC
inactive: activity change, negative = inhibition [1] -19.6% [at 38 µM] | Potency [4] > 46 µM | Potency [5] > 46 µM | Potency [6] | Potency [7] | outcome [16] | Potency [17] | Potency [10] | outcome [11] | outcome [12]
active: Potency [2] 12.6 µM

C/C=C1\C(=O)C[C@@H]2[C@@H]3CCC4=CC(=O)CC[C@@]4(C)[C@H]3CC[C@@]12C
inactive: activity change, negative = inhibition [1] 13.9% [at 38 µM] | Potency [2] | activity, negative = inhibition [3] 7.49% [at 38 µM] | Potency [7] | Potency [17] | Potency [8] | Potency [10] | outcome [11] | outcome [12] | outcome [15]
